Reference: PubChem BioAssay AID504444 (National Center for Advancing Translational Sciences (NCATS), 2011)
In all, about 360,000 compounds went through this assay and about 7,500 (2.1%) were called active. About 20% were inconclusive and are not listed. For the sample, actives were picked, then their nearest neighbours and some compounds at random. A number with no mark means an inactive call. The call rests on the fitted dose curve; in most records, active means well fitted inhibition curve with a large enough effect; inconclusive means small, poorly fitted or top-dose-only effect, or effect the other way; inactive means flat fitted curve, though single readings scatter.

Assay: Nrf2 qHTS screen for inhibitors; further: nearly all actives have a fitted effect of over 60% in size
Settings: A549 ARE-Fluc reporter, luciferase luminescence, 18-24 h; series mostly up to 46 µM; activity change, negative = inhibition: at the top concentration
Procedure, shortened: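 A549 ARE_Fluc cells, 5000/well, 5% FBS OPTI-MEM; compounds in dose-response, 18-24 h at 37 °C/5% CO2; CellTiter-Fluor viability read (Ex 405/Em 525), then BugLite luciferase luminescence = Nrf2 activity.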
On the % scale 0 is the no-effect control and ±100 the full control effect; potency means the concentration at half of the fitted maximal effect.

SMILES	activity change, negative = inhibition	Potency
Cc1cccc(N2CCN(C3=C(c4ccccc4)C(=O)c4ccccc43)CC2)c1C	-4.19%	–
O=C1c2ccccc2C(=O)C1c1ccccc1F	-0.356%	–
O=c1c([N+](=O)[O-])cc(C(F)(F)F)cn1Cc1cccc(Cl)c1	-25.9%	–
O=C(Nc1ccc(N2CCOCC2)cc1)c1cccc(S(=O)(=O)N2CCOCC2)c1	-4.75%	–
CCCCCn1c(CCNC(=O)c2ccc(F)cc2)nc2ccccc21	6.85% [at 9.27 µM]	–
Cc1ccccc1C(=O)OC1OC(=O)C(Cl)=C1Nc1ccccc1 (centres undefined)	–	8.2 µM (active)
COc1ccc(CC(=O)N/N=C(\C)c2ccccn2)cc1	–	14.6 µM (active)
CN(C(=O)CSc1nncc2ccccc12)C1CCCCC1	12.5%	–
O=C(O)CSc1nccc2ccccc12	–	16.4 µM (active)
Cc1ccc(C(=O)OCC(=O)N2CCCCCC2)cc1S(=O)(=O)N1CCOCC1	8.03%	–
C=CCNC(=O)c1ccc2nc(-c3ccco3)c(-c3ccco3)nc2c1	-0.251%	–
OCCCNc1nc(-c2ccccc2)c2cc(Cl)ccc2n1	-5.54%	–
Cc1ccc(S(=O)(=O)c2c(COC(=O)c3cccc(Cl)c3)c(-c3ccccc3)nn2C)cc1	4.27%	–
Cc1ccc(C)c(-n2c(SCC(=O)O)nc3sc4c(c3c2=O)CCCC4)c1	-21%	–
O=C(CN1C(=O)c2ccccc2S1(=O)=O)N1CCc2ccccc21	–	4.11 µM (active)
Cc1ccc(OCCSc2nc(C)c(Cc3ccccc3)c(=O)[nH]2)cc1	7.59%	–
N#CC(C#N)=CN=c1ccn(Cc2ccc(Cl)cc2Cl)cc1	–	1.84 µM (active)
CCOc1ccccc1NC(=O)COc1ccc(S(=O)(=O)N2CCCC2)cc1	8.32%	–
COc1ccc(NC(=O)/C(N=Nc2cccc(S(=O)(=O)Nc3ccc(SC(F)F)cc3)c2)=C(\C)O)cc1	-4.71%	–
CCC(C)N1C(=O)S/C(=C/c2ccc(Sc3nc4ccccc4[nH]3)o2)C1=O (centres undefined)	–	0.731 µM (active)
COc1cccc(CNC(=O)c2n[nH]c3ccccc23)c1	-2.22%	–
O=C(Cc1ccccc1)NC(=S)Nc1ccc(N2CCCCC2)cc1	9.44%	–
C=CCNc1scc(-c2ccccc2)[n+]1CC=C	17.2%	–

SMILES	activity change, negative = inhibition	Potency
CC(=O)OCC1(O)CC23CCC4c5ccoc5CCC4(C)C2CCC1C3 (centres undefined)	-16.8%	–
O=C(NNC(=S)Nc1ccccc1)c1cccc(S(=O)(=O)N2CCOCC2)c1	4.77%	–
CCCn1c2ccccc2c2cnn(CC(=O)N(CC)c3cc(C)ccc3C)c(=O)c21	-4.38%	–
Cc1ccc2onc(CC(=O)N3CCN(c4ccc(Cl)cc4)CC3)c2c1	23.1%	–
NC(=O)C1(Nc2ccc(-c3ccccc3)cc2)CCCC1	8.22%	–
O=[N+]([O-])c1ccc(N=NNc2ccc([N+](=O)[O-])cc2)cc1	4.41%	–
O=C(Cc1ccc(NC(=O)C2CCCN(C(=O)C3CCCCC3)C2)cc1)Nc1cccc(C(=O)N2CCCCC2)c1 (centres undefined)	-0.45%	–
CCc1ccc(S(=O)(=O)c2nnn3c2nc(N2CCN(CC)CC2)c2sccc23)cc1	28.1%	–
NC(=O)c1c(NC(=O)CSc2nc(N)cc(=O)[nH]2)sc2c1CCCC2	1.73%	–
CC1=C(C(N)=O)C(c2ccc(Br)cc2)n2ncnc2N1 (centres undefined)	-20%	–
COC(=O)c1ccc(CSc2nnc(NC(C)C)s2)cc1	9.82%	–
CN(C)c1nc(N)nc(CSc2nnnn2-c2cccc3ccccc23)n1	–	6.51 µM (active)
CCCCn1c(SCC(=O)N2CCCC2=O)nc2cc(S(N)(=O)=O)ccc21	10.2%	–
CN(C)c1nc(N)nc(CSc2ccccn2)n1	19.3%	–
CN(C)S(=O)(=O)c1ccc(Oc2ccc(S(=O)(=O)N(C)C)cc2)cc1	–	13 µM (active)
CC1=C(c2ccc(C)c(C)c2)S(=O)(=O)NC1=NCc1ccccc1Cl	–	23.1 µM (active)
COCC(=O)N(C)[C@H]1C[C@H]2c3cc(Oc4ccccc4C)ccc3CCN2C(=O)[C@H]1[C@H](C)O	0.467%	–
O=C1[C@@H](c2ccccc2)[C@@H](c2ccccc2)N1c1cccnc1	-8.38%	–
CCN1CCN(c2cc(C)c3cc(NC(=O)c4cc(Cl)ccc4OC)ccc3n2)CC1	12% [at 9.27 µM]	–
Cc1cccc(C)c1OC(=O)CSc1nnc(-c2ccccc2)o1	-3.7%	–
O=C(/C=C/c1cccc(C(F)(F)F)c1)N1CCN(c2ccccn2)CC1	–	23.1 µM (active)
Cc1c(Cl)cccc1-c1ccc(CNCCCSc2nnnn2C)o1	-9.22%	–
COc1ccc(CN2CCN(C(=O)c3cc(C4CC4)nn3-c3ccccc3)CC2)cc1F	-18.2%	–

SMILES	activity change, negative = inhibition	Potency
Cc1ccc(NC(=O)NC(C)c2c(-n3cccc3)sc(C)c2C)c(C)c1 (centres undefined)	–	18.4 µM (active)
O=C(Nc1c(Br)cc2c(c1Br)Cc1cc([N+](=O)[O-])ccc1-2)C(Cl)Cl	1.16%	–
COc1ccc(CCNC(=O)c2cnc3sc(N4CCCCCC4)nn3c2=O)cc1OC	-21.9%	–
O=C(N/N=C/c1cccc(OC(=O)c2ccc([N+](=O)[O-])cc2)c1)c1cccnc1	7.34%	–
CN(CC(=O)Nc1ccc(Cl)cc1)CC(=O)Nc1cccc2ccccc12	-8.71%	–
COc1cc(C(=O)CCc2ccc3c(c2)OCO3)cc(OC)c1OC	0.0369%	–
COc1ccc2c(c1)c(N1CCCC1=O)c(C(=O)Nc1ccc(OC)c(Cl)c1)n2C	-35.3%	–
COc1ccc(C(CNC(=O)c2cccc(S(=O)(=O)Nc3ccc(Br)cc3)c2)N(C)C)cc1 (centres undefined)	12.8%	–
COC(=O)c1ccccc1NC(=O)Cn1c(=O)cc(C)c2c(C)nn(-c3cccc(Cl)c3C)c21	19.2%	–
CCC1(C)Cc2c(sc3nc4n(c(=O)c23)CCCS4)CO1 (centres undefined)	1.02%	–
COc1ccccc1C(=O)NCCC(=O)N(C)Cc1cccnc1	6.48%	–
COc1cccc(/C=N/Nc2cc(C)nc(-c3ccccc3O)n2)c1O	–	14.6 µM (active)
O=C(C(Cl)Cl)N1CCN(c2ccccn2)CC1	-1.05%	–
CCOc1ccc2oc(=O)cc(CN3CCN(C(=O)c4ccc(F)cc4)CC3)c2c1	11.7%	–
O=C(CNC1CCCCC1)NCC1(c2ccccc2)CCCC1	0.664%	–
O=C(Cc1cccs1)N1CCCC(c2nc(-c3ccc(S(=O)(=O)N4CCCC4)cc3)no2)C1 (centres undefined)	–	23.1 µM (active)
COc1cc(CNCCSc2nnnn2C)ccc1OCc1ccc(Cl)cc1Cl	-13.7%	–
COc1ccc(Cl)cc1C=CC=Nc1ccc(S(N)(=O)=O)cc1	-33.7%	–
N#Cc1cc([N+](=O)[O-])ccc1Oc1cccc(/C=N/NC(=O)c2ccc(Cl)cc2)c1	–	5.8 µM (active)
CCOC(=O)CN/C=C(\C#N)c1ccc(F)cc1	0.372%	–
CC(NC(=O)c1ccccc1)C(=O)OCC(=O)Nc1cccc(S(=O)(=O)N2CCCC2)c1 (centres undefined)	-4.58%	–
O=C(Cn1c(=O)n(Cc2cccs2)c(=O)c2cccnc21)Nc1ccc(F)cc1	7.02%	–
Fc1ccc2[nH]c3c(N4CCSCC4)ncnc3c2c1	–	18.4 µM (active)

SMILES	activity change, negative = inhibition	Potency
CCOC(=O)N1CCC(NC(=O)c2cnn(-c3cccc(C)c3)c2C2CCN(C(=O)OC(C)(C)C)CC2)CC1	11.3%	–
O=C(c1ccccc1)N1CCN(C(=O)c2cc3nc(-c4ccccc4)cc(C(F)(F)F)n3n2)CC1	–	25.9 µM (active)
COc1ccc(NS(=O)(=O)c2ccc(Oc3c(C#N)cccc3C#N)cc2)cc1	–	13 µM (active)
Cc1cccc(CC2(O)C(=O)Nc3ccccc32)n1 (centres undefined)	-21.7%	–
COc1ccc(-c2csc(NC(=O)c3ccc(N4C(=O)CCC4=O)cc3)n2)cc1OC	-0.264%	–
COc1ccc(S(=O)(=O)N2CCOCC2)cc1NC(=O)CSc1nnc(NC2CC2)s1	-0.078%	–
COc1ccc(C2Nc3ccccc3C(=O)N2Cc2ccc(CNC(=O)CO)cc2)cc1COc1ccc(NC(C)=O)cc1 (centres undefined)	-24.4%	–
Cc1ccc(C(=O)Oc2coc(CSc3nnc(NC(=O)c4cccs4)s3)cc2=O)cc1C	–	14.6 µM (active)
Oc1ccc(CN2CCN(c3ncccn3)CC2)cc1	2.2%	–
Cn1c(=O)c2c(nc(SCC(=O)Nc3ccc(F)cc3)n2Cc2ccc(Cl)cc2)n(C)c1=O	-16.3%	–
COc1cc(C)cc(CN2CCC(Cc3ccccc3)CC2)c1O	-6.3%	–
Cc1ccc(S(=O)(=O)N2CCN(C(=O)c3cccs3)CC2)cc1	3.88%	–
COc1ccc(-c2sc3ccc(OC)cc3c2C#Cc2ccccn2)cc1	11.5%	–
Cc1sc(C2C(C#N)=C(N)N(c3cccc(Cl)c3)C3=C2C(=O)CCC3)cc1CN1CCOCC1 (centres undefined)	24.2%	–
CCOC(=O)C1CCCN(C(=O)c2sc3nc(C)nc(N4CCOCC4)c3c2C)C1 (centres undefined)	-3.67%	–
CCOc1ccc(CNC(=O)C2CCCN(S(=O)(=O)N(CC)c3ccc(OCC)cc3)C2)cc1 (centres undefined)	–	16.4 µM (active)
COC(=O)c1c(NC(=O)CCN2CCOCC2)sc2c1CCCC2	7.94%	–
Cc1ccccc1C(=O)Nc1sc2c(c1C(=O)N1CCC(C)CC1)CCCC2	3.62%	–
Cc1oc2c(c1C(=O)N1CCOCC1)C(=O)c1ccccc1C2=O	–	16.4 µM (active)
CCCCC[C@@H]1C=C(C(=O)O)[C@H](c2ccc(C#N)cc2)N1S(=O)(=O)c1ccc(C)cc1	-19.7%	–
